Data: PubChem BioAssay (NCI)
Compounds without any hit were thinned out: in the full panel of roughly 83,000, 20% have a hit.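 The test compound was applied at a single concentration to cells in 96-well plates for 48 hours, and percent growth was recorded.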 Active and inactive are the calls of the source. Rule for the calls: active = growth percent below 10; inactive = the rest.

These molecules were tested on HL-60(TB) leukemia (assay: NCI-60 one-dose screen, 48 h (100 = growth as untreated, 0 = no growth, -100 = all killed)). Settings: 10 µM unless noted.

Compound	growth
CS(=O)(=O)c1nccc(-c2c(-c3cccc(OCCN4CCOCC4)c3)nc3sccn23)n1	66.4% (inactive)
N#C/C(=C/C=C/c1cccc(Cl)c1)S(=O)c1ccccc1 (stereo not drawn)	-18.9% (active)
CN=C1C=C/C(=N/N=c2/ccn(O)cc2C)C=C1C	75.6% (inactive)
CCOC(=O)c1cc2c(n1C)-c1nc(NC(C)=O)sc1CCC2	102% (inactive)
CNS(=O)(=O)c1cccc(-c2ccc3c4c(n(C)c(=O)c3c2)-c2ccccc2C4=O)c1	-4.99% (active)
C#C[C@]1(O)CC[C@H]2[C@@H]3CC=C4c5sc(-c6ccccc6)nc5CC[C@]4(C)[C@H]3CC[C@@]21C	74.2% (inactive)
Cc1cc(O)c(C2=NN(c3ccc(S(N)(=O)=O)cc3)C(c3ccccc3O)C2)cc1Cl (stereo not drawn)	-35.4% (active)
COCCCN1CC(O)=C(c2nc(-c3ccc(C)cc3)cs2)C1=N	84.9% (inactive)
